Reference: the supplement of paper PMC7156485
± gives the standard deviation of the averaged measurements.

Columns and labels:
Settings in all cases: concentration: 10 µM; 24 h
HCC1569 [1] = assay: cell number relative to DMSO (% of DMSO); higher = more cells (less growth inhibition / toxicity)
Outline: (§1)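 Cell number or H1.0 nuclear intensity appears as percent of the plate control, based on the median of replicates. Measurements came from HCC1569 and TDF cells exposed in triplicate to compounds at 10 µM for 24 h at 37 °C, then imaged in six fields per well at ×10. Positional effects were smoothed out of HCC1569 values.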

TDF [2] = assay: as above
Outline: as §1

TDF [3] = assay: H1.0 immunofluorescence intensity relative to DMSO (% of DMSO); higher = stronger H1.0 induction, active = 120 or more
Outline: as §1

HCC1569 [4] = assay: H1.0 immunofluorescence intensity relative to DMSO (% of DMSO); higher = stronger H1.0 induction, active = 140 or more
Outline: as §1
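For H1.0 immunofluorescence intensity relative to DMSO in this document: TDF is a line of transformed human dermal fibroblasts of mesenchymal origin.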
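For cell number relative to DMSO in this document: TDF denotes transformed human dermal fibroblasts of mesenchymal origin.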

SMILES: O=C1C(Cl)=C(N2C(=O)CCC2=O)C(=O)c2ccccc21 [MEK Inhibitor II]
- cell number (HCC1569 [1]): 98.9
- cell number (TDF [2]): 110
- H1.0 immunofluorescence intensity (TDF [3]): 90.5 (inactive)
- H1.0 immunofluorescence intensity (HCC1569 [4]): 121 (inactive)

SMILES: O=c1[nH]ccc2c(S(=O)(=O)N3CCCNCC3)cccc12
- cell number (HCC1569 [1]): 106
- cell number (TDF [2]): 110
- H1.0 immunofluorescence intensity (TDF [3]): 86 (inactive)
- H1.0 immunofluorescence intensity (HCC1569 [4]): 104 (inactive)

SMILES: Nc1c2c(nc3ccccc13)CCCC2O.O=C(O)C=CC(=O)O (configuration not stated) [Hydroxytacrine maleate]
- cell number (HCC1569 [1]): 104
- cell number (TDF [2]): 103
- H1.0 immunofluorescence intensity (TDF [3]): 96.8 (inactive)
- H1.0 immunofluorescence intensity (HCC1569 [4]): 83.4 (inactive)

SMILES: O=c1[nH]cc(F)c(=O)[nH]1 [5-Fluorouracil]
- cell number (HCC1569 [1]): 81.345 ± 0.068
- cell number (TDF [2]): 92.4 ± 4.8
- H1.0 immunofluorescence intensity (TDF [3]): 97.7 (inactive)
- H1.0 immunofluorescence intensity (HCC1569 [4]): 94.5 (inactive)

SMILES: COc1cc2ncnc(Nc3ccc(F)c(Cl)c3)c2cc1OCCCN1CCOCC1
- cell number (HCC1569 [1]): 80.2
- cell number (TDF [2]): 101
- H1.0 immunofluorescence intensity (TDF [3]): 105 (inactive)
- H1.0 immunofluorescence intensity (HCC1569 [4]): 112 (inactive)

SMILES: COc1cc2nccc(Oc3ccc(NC(=O)Nc4cc(C)on4)c(Cl)c3)c2cc1OC [Tivozanib]
- cell number (HCC1569 [1]): 79.2
- cell number (TDF [2]): 101
- H1.0 immunofluorescence intensity (TDF [3]): 99 (inactive)
- H1.0 immunofluorescence intensity (HCC1569 [4]): 116 (inactive)

SMILES: O=c1[nH]c2cc(C(F)(F)F)ccc2n1-c1cc(C(F)(F)F)ccc1O
- cell number (HCC1569 [1]): 101
- cell number (TDF [2]): 95.9
- H1.0 immunofluorescence intensity (TDF [3]): 96.6 (inactive)
- H1.0 immunofluorescence intensity (HCC1569 [4]): 98.4 (inactive)

SMILES: Cn1sc(=O)n(Cc2ccccc2)c1=O [GSK-3b Inhibitor I]
- cell number (HCC1569 [1]): 98.9
- cell number (TDF [2]): 102
- H1.0 immunofluorescence intensity (TDF [3]): 98.3 (inactive)
- H1.0 immunofluorescence intensity (HCC1569 [4]): 134 (inactive)

SMILES: Nc1ccn(C2OC(CO)C(O)C2O)c(=O)n1 (configuration not stated) [Cytarabine]
- cell number (HCC1569 [1]): 79.6
- cell number (TDF [2]): 51.3
- H1.0 immunofluorescence intensity (TDF [3]): 105 (inactive)
- H1.0 immunofluorescence intensity (HCC1569 [4]): 102 (inactive)

SMILES: Cc1cnc(-c2cc(N3CCN(C(=O)CCS(C)(=O)=O)CC3)ncc2Cl)c(C)c1.Cl
- cell number (HCC1569 [1]): 103
- cell number (TDF [2]): 103
- H1.0 immunofluorescence intensity (TDF [3]): 83.9 (inactive)
- H1.0 immunofluorescence intensity (HCC1569 [4]): 104 (inactive)

SMILES: Cc1c2c(c(O)c3c(O)cccc13)C(=O)OC2C1C(O)C(=O)C(C(N)=O)=C(O)C1N(C)C (racemic)
- cell number (HCC1569 [1]): 93.9
- cell number (TDF [2]): 93.1
- H1.0 immunofluorescence intensity (TDF [3]): 96.4 (inactive)
- H1.0 immunofluorescence intensity (HCC1569 [4]): 102 (inactive)

SMILES: Nc1nc(OCc2ccccc2)c2[nH]cnc2n1 [O6-benzylguanine]
- cell number (HCC1569 [1]): 102
- cell number (TDF [2]): 96.6
- H1.0 immunofluorescence intensity (TDF [3]): 101 (inactive)
- H1.0 immunofluorescence intensity (HCC1569 [4]): 95.8 (inactive)

SMILES: COc1ccc2cc1Oc1ccc(cc1)CC1c3c(cc4c(c3Oc3cc5c(cc3OC)CCN(C)C5C2)OCO4)CCN1C (configuration not stated) [Cepharanthine]
- cell number (HCC1569 [1]): 95.3
- cell number (TDF [2]): 83
- H1.0 immunofluorescence intensity (TDF [3]): 108 (inactive)
- H1.0 immunofluorescence intensity (HCC1569 [4]): 129 (inactive)

SMILES: Cl.O=C(c1ccc(OCCN2CCCCC2)cc1)c1c(-c2ccc(O)cc2)sc2cc(O)ccc12 [Raloxifene hydrochloride]
- cell number (HCC1569 [1]): 90.1
- cell number (TDF [2]): 100
- H1.0 immunofluorescence intensity (TDF [3]): 109 (inactive)
- H1.0 immunofluorescence intensity (HCC1569 [4]): 121 (inactive)

SMILES: COc1ccc(S(=O)(=O)N(CCO)c2ccccc2CN(C)CC=Cc2ccc(Cl)cc2)cc1
- cell number (HCC1569 [1]): 74.4
- cell number (TDF [2]): 86.7
- H1.0 immunofluorescence intensity (TDF [3]): 103 (inactive)
- H1.0 immunofluorescence intensity (HCC1569 [4]): 183 (active)

SMILES: Br.CN1CCc2cc(O)c(O)cc2C(c2ccccc2)C1 (configuration not stated)
- cell number (HCC1569 [1]): 105
- cell number (TDF [2]): 98.2
- H1.0 immunofluorescence intensity (TDF [3]): 89.8 (inactive)
- H1.0 immunofluorescence intensity (HCC1569 [4]): 105 (inactive)

SMILES: COc1ccccc1N1CCN(CCN(C(=O)c2ccc(F)cc2)c2ccccn2)CC1.Cl.Cl [p-MPPF dihydrochloride]
- cell number (HCC1569 [1]): 99.7
- cell number (TDF [2]): 109
- H1.0 immunofluorescence intensity (TDF [3]): 89.7 (inactive)
- H1.0 immunofluorescence intensity (HCC1569 [4]): 87.2 (inactive)

SMILES: CN1CCCC1c1cccnc1 (single isomer, unassigned; (-)) [(-)-Nicotine]
- cell number (HCC1569 [1]): 99.2
- cell number (TDF [2]): 114
- H1.0 immunofluorescence intensity (TDF [3]): 94.2 (inactive)
- H1.0 immunofluorescence intensity (HCC1569 [4]): 80 (inactive)

SMILES: C=CCc1ccc(O)c(-c2ccc(O)c(CC=C)c2)c1 [Honokiol]
- cell number (HCC1569 [1]): 100
- cell number (TDF [2]): 107
- H1.0 immunofluorescence intensity (TDF [3]): 81 (inactive)
- H1.0 immunofluorescence intensity (HCC1569 [4]): 101 (inactive)

SMILES: CC(C)Cc1ccc(C(C)C(=O)O)cc1 (racemic)
- cell number (HCC1569 [1]): 103
- cell number (TDF [2]): 112
- H1.0 immunofluorescence intensity (TDF [3]): 95.4 (inactive)
- H1.0 immunofluorescence intensity (HCC1569 [4]): 97.7 (inactive)

SMILES: N[C@H](C(=O)O)c1cc(O)cc(O)c1 [(S)-3,5-Dihydroxyphenylglycine]
- cell number (HCC1569 [1]): 101
- cell number (TDF [2]): 105
- H1.0 immunofluorescence intensity (TDF [3]): 96.4 (inactive)
- H1.0 immunofluorescence intensity (HCC1569 [4]): 97.4 (inactive)

SMILES: COc1cc(C=C(C#N)C(=O)c2ccc(O)c(O)c2)cc(I)c1O [I-OMe-Tyrphostin AG 538]
- cell number (HCC1569 [1]): 97.2
- cell number (TDF [2]): 102
- H1.0 immunofluorescence intensity (TDF [3]): 102 (inactive)
- H1.0 immunofluorescence intensity (HCC1569 [4]): 106 (inactive)

SMILES: CC=Cc1ccc(OC)cc1 [Anethole, trans-]
- cell number (HCC1569 [1]): 96.1
- cell number (TDF [2]): 81.4
- H1.0 immunofluorescence intensity (TDF [3]): 107 (inactive)
- H1.0 immunofluorescence intensity (HCC1569 [4]): 105 (inactive)

SMILES: CC(C)c1cc(/C=C(\C#N)C(=O)NCCCc2ccccc2)cc(C(C)C)c1O
- cell number (HCC1569 [1]): 89.5
- cell number (TDF [2]): 81.8
- H1.0 immunofluorescence intensity (TDF [3]): 97.9 (inactive)
- H1.0 immunofluorescence intensity (HCC1569 [4]): 141 (active)

SMILES: O=C1NC(=O)C(c2cn(CCCn3ccnc3)c3ccccc23)=C1Nc1ccccc1 [PKCb Inhibitor]
- cell number (HCC1569 [1]): 100
- cell number (TDF [2]): 113
- H1.0 immunofluorescence intensity (TDF [3]): 87.7 (inactive)
- H1.0 immunofluorescence intensity (HCC1569 [4]): 104 (inactive)

SMILES: COc1ccc(CN(CCN(C)C)c2ccccn2)cc1.O=C(O)C=CC(=O)O [Mepyramine maleate]
- cell number (HCC1569 [1]): 106
- cell number (TDF [2]): 94.8
- H1.0 immunofluorescence intensity (TDF [3]): 92.3 (inactive)
- H1.0 immunofluorescence intensity (HCC1569 [4]): 100 (inactive)

SMILES: CNC1C(O)C(NC)C2OC3(O)C(=O)CC(C)OC3OC2C1O.Cl.Cl (configuration not stated) [Spectinomycin.2HCl]
- cell number (HCC1569 [1]): 98.8
- cell number (TDF [2]): 106
- H1.0 immunofluorescence intensity (TDF [3]): 94.4 (inactive)
- H1.0 immunofluorescence intensity (HCC1569 [4]): 100 (inactive)

SMILES: Cn1c(=O)c2[nH]cnc2n(C)c1=O.Cn1c(=O)c2[nH]cnc2n(C)c1=O.NCCN [Aminophylline ethylenediamine]
- cell number (HCC1569 [1]): 103
- cell number (TDF [2]): 102
- H1.0 immunofluorescence intensity (TDF [3]): 98.7 (inactive)
- H1.0 immunofluorescence intensity (HCC1569 [4]): 93.8 (inactive)

SMILES: CC(C)NCC(O)COc1ccc(CC(N)=O)cc1 (configuration not stated) [Atenolol]
- cell number (HCC1569 [1]): 99.9
- cell number (TDF [2]): 102
- H1.0 immunofluorescence intensity (TDF [3]): 94.7 (inactive)
- H1.0 immunofluorescence intensity (HCC1569 [4]): 113 (inactive)

SMILES: COc1ccccc1N1CCN(CC(O)COc2cccc3ccccc23)CC1.Cl.Cl (configuration not stated) [Naftopidil.2HCl]
- cell number (HCC1569 [1]): 97.4
- cell number (TDF [2]): 98.3
- H1.0 immunofluorescence intensity (TDF [3]): 88.6 (inactive)
- H1.0 immunofluorescence intensity (HCC1569 [4]): 103 (inactive)

SMILES: CC(=O)NC(CS)C(=O)O (configuration not stated) [N-Acetyl-Cysteine]
- cell number (HCC1569 [1]): 102
- cell number (TDF [2]): 95.1
- H1.0 immunofluorescence intensity (TDF [3]): 96.3 (inactive)
- H1.0 immunofluorescence intensity (HCC1569 [4]): 90.6 (inactive)

SMILES: CC(C)C(NC(=O)OCc1ccccc1)C(=O)NC(C=O)Cc1ccccc1 (configuration not stated)
- cell number (HCC1569 [1]): 99.5
- cell number (TDF [2]): 96.2
- H1.0 immunofluorescence intensity (TDF [3]): 103 (inactive)
- H1.0 immunofluorescence intensity (HCC1569 [4]): 102 (inactive)

SMILES: Cc1[nH]c(C=C2C(=O)Nc3ccc(S(=O)(=O)Cc4c(Cl)cccc4Cl)cc32)c(C)c1C(=O)N1CCCC1CN1CCCC1 (configuration not stated)
- cell number (HCC1569 [1]): 75.3
- cell number (TDF [2]): 22.8
- H1.0 immunofluorescence intensity (TDF [3]): 133 (active)
- H1.0 immunofluorescence intensity (HCC1569 [4]): 204 (active)

SMILES: CCCCCC(=O)C=CC1C(O)CC(=O)C1CC=CCCCC(=O)O (configuration not stated) [15-keto-prostaglandin E2]
- cell number (HCC1569 [1]): 100
- cell number (TDF [2]): 108
- H1.0 immunofluorescence intensity (TDF [3]): 89.3 (inactive)
- H1.0 immunofluorescence intensity (HCC1569 [4]): 90.9 (inactive)

SMILES: CC(N)=NCCCC[C@H](N)C(=O)O.Cl [L-N6-(1-Iminoethyl)lysine hydrochloride]
- cell number (HCC1569 [1]): 103
- cell number (TDF [2]): 109
- H1.0 immunofluorescence intensity (TDF [3]): 84.8 (inactive)
- H1.0 immunofluorescence intensity (HCC1569 [4]): 91.6 (inactive)

SMILES: CCCCCCCCC=CCCCCCCCC(=O)OCC(O)COP(=O)(O)O (configuration not stated) [Lysophosphatidic acid]
- cell number (HCC1569 [1]): 101
- cell number (TDF [2]): 104
- H1.0 immunofluorescence intensity (TDF [3]): 96.9 (inactive)
- H1.0 immunofluorescence intensity (HCC1569 [4]): 105 (inactive)

SMILES: CC(C)NCC(O)c1ccc(O)c(O)c1.Cl (single isomer, unassigned; (-)) [(-)-Isoproterenol hydrochloride]
- cell number (HCC1569 [1]): 104
- cell number (TDF [2]): 107
- H1.0 immunofluorescence intensity (TDF [3]): 89.5 (inactive)
- H1.0 immunofluorescence intensity (HCC1569 [4]): 93.8 (inactive)

SMILES: CNCC(O)c1ccc(O)c(O)c1.O=C(O)C(O)C(O)C(=O)O (single isomer, unassigned; (-)) [(-)-Epinephrine bitartrate]
- cell number (HCC1569 [1]): 100
- cell number (TDF [2]): 107
- H1.0 immunofluorescence intensity (TDF [3]): 90.8 (inactive)
- H1.0 immunofluorescence intensity (HCC1569 [4]): 82.3 (inactive)
